The structures appear in SMILES notation. Calls of active or inactive are those of the source.

Experiment [1] deals with Human papillomavirus type 1a protein E7 (residues 44-93). Description: small molecules binding HPV E7 44-93 – biochemical, small-molecule microarray, residues 44-93, 635 nm fluorescence, primary screen (AID 1108).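 Further: E7 fragment applied at 1 µg/mL in TBST for 1 h at 4 C; score combines spot fluorescence with its signal to noise ratio.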 Conditions: fluorescence 635 nm, higher = more signal.
Experiment [2] can be described thus: hepatitis C replication reporter changes, two-sided – Huh7 cells, luciferase reporter, HCV replication inhibitor project, primary screen (AID 1109).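 Further: huh7 hepatoma cells harbouring a luciferase neomycin HCV replicon reporter; luciferase luminescence as measure of HCV replicon replication; test concentration not given here.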 Conditions: Huh7 HCV replicon luciferase reporter, 48 h; higher = more signal. On the technique in general: Reporter assays use an easily measured gene product as a stand-in for the process of interest.
Experiment [3] concerns the target Left-right determination factor 2 (Homo sapiens) (UniProt O00292). Description: small molecules binding LEFTY2 protein – biochemical, small-molecule microarray, 635 nm fluorescence scan, primary screen (AID 1110). Conditions: higher = more signal.
The target in experiment [4] is Calmodulin-1 (Homo sapiens) (UniProt P0DP23). Description: small molecules binding calmodulin-1 with EGTA – biochemical, small-molecule microarray, Cy5-labelled CALM1, profiling panel (AID 1111).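 Further: labelled calmodulin applied in Tris saline Tween buffer holding calcium plus EGTA and DTT.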 Conditions: Cy5-CALM1 binding fluorescence, higher = more signal.
For experiment [5] the target is unchanged. Description: small molecules binding Ca-loaded calmodulin-1 – biochemical, small-molecule microarray, Cy5-labelled CALM1, plus calcium, artefact control for SMM control-protein annotation, profiling panel (AID 1112).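 Further: score merges spot fluorescence with signal to noise from triplicate slides.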 Conditions: Cy5-CALM1 binding fluorescence, higher = more signal.
A short description of experiment [6]: probe aWnt5a binding to arrayed compounds – biochemical, biotinylated probe, 635/667 nm fluorescence, primary screen (AID 1113).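 Further: score merges 667 nm fluorescence intensity with signal-to-noise per printed feature.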 Conditions: small-molecule microarray, higher = more signal.
Experiment [7] is described as follows: probe aShh binding to arrayed compounds – biochemical, biotinylated probe, 635/667 nm fluorescence, primary screen (AID 1114).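 Further: probe is biotin-labelled aShh protein from a stem cell growth factor screen; measures binding of labelled protein to compounds printed on the slide; score merges feature fluorescence at 667 nm with signal-to-noise.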 As to conditions: small-molecule microarray, higher = more signal.
Experiment [8] is described as follows: probe aNog binding to arrayed compounds – biochemical, biotinylated probe, 635/667 nm fluorescence, primary screen (AID 1115).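 Further: probe is biotinylated aNog protein used at 0.15 µg/mL for 1 h at 4 C; z-score combines 667 nm fluorescence of each spot with its signal to noise.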 As to conditions: small-molecule microarray, higher = more signal.
Experiment [9] has as its target Torsin-1A-interacting protein 1 (Homo sapiens) (UniProt Q5JTV8). Description: compound microarray binding of lysate hLAP1 – cell lysate, small-molecule microarray, COS7 lysate, 635/667 nm fluorescence, primary screen (AID 1116). As to conditions: 635 nm fluorescence, higher = more signal.
In experiment [10] the target is Alpha-bungarotoxin (Bungarus multicinctus) (UniProt P60615). Description: compounds binding labelled alpha-BTX control protein – biochemical, small-molecule microarray, Alexa647 label, 635/667 nm fluorescence, artefact control for SMM control protein annotation, profiling panel (AID 1117). As to conditions: alpha-BTX-A647 binding fluorescence, higher = more signal.
Chain of Alpha-bungarotoxin (Bungarus multicinctus) (P60615 whole entry, looked up): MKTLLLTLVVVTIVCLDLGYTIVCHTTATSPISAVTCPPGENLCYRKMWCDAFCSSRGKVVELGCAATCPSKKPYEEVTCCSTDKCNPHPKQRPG
Another experiment addresses Albumin (Bos taurus) (UniProt P02769). Description: compounds binding labelled BSA control protein – biochemical, small-molecule microarray, Alexa647 label, 635/667 nm fluorescence, artefact control for SMM control protein annotation, profiling panel (AID 1118).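 Further: score merges 667 nm emission intensity and signal-to-noise per printed compound spot.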 As to conditions: BSA-A647 binding, fluorescence 635 nm, higher = more signal.
Experiment [11] can be described thus: probe aXIP binding to arrayed compounds – biochemical, NeuroSMM set, 635/667 nm fluorescence, primary screen (AID 1119).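 Further: probe is the protein aXip251-270 applied at 1 µg/mL to compound-printed slides; binding of probe to printed compounds measured as 667 nm fluorescence plus signal to noise.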 As to conditions: small-molecule microarray, higher = more signal, called active from +8 up or from −8 down.
A short description of experiment [12]: probe aNOTCH3 binding on compound microarray – biochemical, small-molecule microarray, 635/667 nm fluorescence, primary screen (AID 1120).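 Further: probe is a biotin-tagged antibody raised against NOTCH3 rather than NOTCH3 protein; score merges spot fluorescence near 667 nm with spot signal to noise.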 Conditions: higher = more signal.
The nature of experiment [13]: probe aNOTCH2 binding on compound microarray – biochemical, small-molecule microarray, 635/667 nm fluorescence, primary screen (AID 1121).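 Further: score merges feature fluorescence read at 667 nm with its signal to noise.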 Conditions: higher = more signal.
Experiment [14] addresses Carbonic anhydrase 2 (Homo sapiens) (UniProt P00918). Description: compounds binding carbonic anhydrase 2 – biochemical, small-molecule microarray, Alexa647-labelled CAII, profiling panel (AID 1122). Conditions: CAII-A647 binding fluorescence, higher = more signal.
Experiment [15] can be described thus: COS7 lysate on small-molecule microarray, probe aHis, 635 nm (AID 1123).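 Further: z-score combines 667nm fluorescence intensity with signal-to-noise per printed compound spot.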 Conditions: COS7 cell lysate, fluorescence, higher = more signal.
Experiment [16] is described as follows: probe aLAP1 signal on lysate-treated microarray – cell lysate, small-molecule microarray, COS7 lysate, primary screen (AID 1124).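 Further: lysate comes from COS7 cells expressing LAP1 and is applied at 0.3 µg/mL; score merges spot fluorescence near 667 nm with signal-to-noise over triplicate slides.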 Conditions: probe aLAP1, fluorescence, higher = more signal.
Another experiment relates to Sam68 (KHDRBS1). Description: compounds binding KHDRBS1 protein – biochemical, small-molecule microarray, 635 nm fluorescence, primary screen (AID 1125).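 Further: score merges 667 nm channel intensity with signal to noise over triplicate slides.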 As to conditions: higher = more signal.
The test system of experiment [17] is Chordin-like protein 2 (CHRDL2). Description: compounds binding chordin-like 2 – biochemical, small-molecule microarray, 635 nm fluorescence, primary screen (AID 1126).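 Further: printed compound slides probed with Chrdl2 protein at 4 µg/mL for 1 h at 4 C; score merges 667 nm emission intensity with signal to noise over three replicate slides.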 Conditions: fluorescence 635 nm, higher = more signal.
The target of experiment [18] is Concanavalin-A (Canavalia ensiformis) (UniProt P02866). Description: compounds binding concanavalin A lectin – biochemical, small-molecule microarray, Alexa647 label, 635 nm, artefact control for SMM control protein annotation, primary screen (AID 1127).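 Further: z combines 667 nm emission intensity with signal-to-noise across three replicate slides.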 As to conditions: ConA-A647 binding fluorescence, higher = more signal.
Chain of Concanavalin-A (Canavalia ensiformis) (P02866 whole entry, looked up): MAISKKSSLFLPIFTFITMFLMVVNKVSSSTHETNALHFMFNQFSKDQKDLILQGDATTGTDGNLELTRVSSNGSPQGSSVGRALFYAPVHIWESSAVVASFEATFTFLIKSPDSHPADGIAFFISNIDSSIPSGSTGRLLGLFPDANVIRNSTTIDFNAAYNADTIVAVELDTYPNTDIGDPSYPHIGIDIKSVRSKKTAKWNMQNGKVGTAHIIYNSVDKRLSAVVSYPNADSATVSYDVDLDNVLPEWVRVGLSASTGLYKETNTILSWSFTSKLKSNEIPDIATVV

Chain of Left-right determination factor 2 (Homo sapiens) (O00292 whole entry, looked up): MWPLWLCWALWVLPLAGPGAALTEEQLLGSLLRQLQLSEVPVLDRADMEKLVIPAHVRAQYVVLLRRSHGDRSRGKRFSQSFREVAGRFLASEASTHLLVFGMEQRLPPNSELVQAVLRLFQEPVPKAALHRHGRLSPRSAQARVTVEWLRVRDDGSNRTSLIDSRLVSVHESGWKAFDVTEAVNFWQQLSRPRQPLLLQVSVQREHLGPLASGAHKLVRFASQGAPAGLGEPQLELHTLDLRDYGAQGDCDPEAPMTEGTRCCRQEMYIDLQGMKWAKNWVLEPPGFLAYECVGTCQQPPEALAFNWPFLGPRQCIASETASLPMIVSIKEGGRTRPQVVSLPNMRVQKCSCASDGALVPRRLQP
Chain of Torsin-1A-interacting protein 1 (Homo sapiens) (Q5JTV8 whole entry, looked up): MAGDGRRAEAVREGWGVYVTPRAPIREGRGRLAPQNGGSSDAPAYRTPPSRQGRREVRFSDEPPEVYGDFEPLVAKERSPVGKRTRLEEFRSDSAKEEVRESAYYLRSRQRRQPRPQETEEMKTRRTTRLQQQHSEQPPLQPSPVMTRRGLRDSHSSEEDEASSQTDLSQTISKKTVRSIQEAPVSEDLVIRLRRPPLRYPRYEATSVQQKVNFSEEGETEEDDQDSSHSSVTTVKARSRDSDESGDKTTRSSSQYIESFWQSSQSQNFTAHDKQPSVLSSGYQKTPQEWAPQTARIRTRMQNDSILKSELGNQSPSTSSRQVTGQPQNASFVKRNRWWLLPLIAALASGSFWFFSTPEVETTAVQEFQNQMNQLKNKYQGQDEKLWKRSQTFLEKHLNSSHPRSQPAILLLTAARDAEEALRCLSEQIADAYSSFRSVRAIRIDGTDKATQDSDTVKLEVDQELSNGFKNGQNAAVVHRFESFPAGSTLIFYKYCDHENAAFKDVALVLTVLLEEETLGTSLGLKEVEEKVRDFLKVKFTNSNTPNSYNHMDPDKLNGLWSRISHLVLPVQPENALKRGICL
Chain of Albumin (Bos taurus) (P02769 whole entry, looked up): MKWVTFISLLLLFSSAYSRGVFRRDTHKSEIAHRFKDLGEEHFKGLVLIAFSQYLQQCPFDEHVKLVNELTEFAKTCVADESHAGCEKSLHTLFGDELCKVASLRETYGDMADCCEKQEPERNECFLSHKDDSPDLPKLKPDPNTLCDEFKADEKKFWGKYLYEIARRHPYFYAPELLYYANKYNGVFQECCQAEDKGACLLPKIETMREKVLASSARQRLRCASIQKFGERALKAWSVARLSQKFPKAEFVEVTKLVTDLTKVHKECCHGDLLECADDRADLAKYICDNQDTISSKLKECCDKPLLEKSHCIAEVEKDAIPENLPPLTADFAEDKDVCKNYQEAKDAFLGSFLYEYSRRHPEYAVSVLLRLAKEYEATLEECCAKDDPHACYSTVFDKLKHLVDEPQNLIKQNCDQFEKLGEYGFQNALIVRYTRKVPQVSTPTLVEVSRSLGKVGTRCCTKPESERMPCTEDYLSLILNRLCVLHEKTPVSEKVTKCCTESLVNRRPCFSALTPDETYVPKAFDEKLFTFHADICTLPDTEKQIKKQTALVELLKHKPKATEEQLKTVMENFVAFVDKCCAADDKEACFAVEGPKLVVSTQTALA

On to `C[C@H]1ON(c2ccccc2)[C@@H](c2ccccc2)[C@@H]1C(=O)N1C(=O)OC[C@@H]1c1ccccc1`, for which the composite z-score in experiment [1] is 0.184; in experiment [3], 0.521; in experiment [4] it was -0.238; in experiment [5], -0.162; in [6], -0.134; in [7], -0.251. In addition, the composite z-score in experiment [8] is -0.0855; in experiment [9] it was 0.357; in experiment [10], -0.1; with Albumin (Bos taurus), 0.0537; in [12] it was -0.0493; in experiment [13], -0.118. For the same compound, the composite z-score in experiment [14] was 0.259; in experiment [15] it was 0.46; in [16], -0.0222; with Sam68 (KHDRBS1), 0.44; in experiment [17], 0.424; in [18], 0.0565. For the same compound, the z-score in experiment [2] was -0.432. In addition, the composite Z-score in experiment [11] is 1.2 (inactive).

`CCCN1C(=O)[C@@H]2Cc3c([nH]c4ccccc34)[C@@H](c3cccc(O)c3)N2C1=O`: the composite z-score in experiment [1] was 0.672; in [3], 0.326; in experiment [4] it was 0.0779; in experiment [5], -0.346; in experiment [6] it was -0.176; in experiment [7] it was -0.221. Besides, the composite z-score in experiment [8] is -0.0737; in experiment [9] it was -0.489; in experiment [10], 0.414; in the experiment with Albumin (Bos taurus), -0.17; in experiment [12], -0.0967; in [13], -0.0859. Further, the composite z-score in [14] is -0.112; in experiment [15], 0.207; in experiment [16], 1.36; with Sam68 (KHDRBS1), 0.65; in experiment [17], 0.426; in [18], 0.46. In addition, the z-score in experiment [2] is -0.197. Also, the composite Z-score in experiment [11] is -0.12 (inactive).

Turning to `N#Cc1ccc(NN2C(C(O)c3ccco3)C=CC3C(=O)N(c4ccccc4)C(=O)C32)cc1` (stereo not given), the composite z-score in experiment [1] is -0.345; in experiment [3], -0.0879; in [4], 0.144; in experiment [5], -0.539; in experiment [6], 0.0012; in experiment [7], -0.0035. Moreover, the composite z-score in experiment [8] was 0.531; in [9], -0.247; in experiment [10], 0.518; with Albumin (Bos taurus), 0.488; in experiment [12], 0.188; in experiment [13] it was -0.0148. The composite z-score in experiment [14] was 0.89; in experiment [15] it was 1.5; in experiment [16], 0.687; with Sam68 (KHDRBS1), 0.0163; in [17], 0.111; in experiment [18], 0.458. The compound also had a z-score in [2] of -0.36. Also, the composite Z-score in [11] was 0.499 (inactive).

In the case of `CC1C=C(CCCO)C=C(C(=O)OCCS(C)(=O)=O)C(C(=O)OCCS(C)(=O)=O)=CN1Cc1cccc(OC(F)(F)F)c1` (stereo not given), the composite z-score in experiment [1] is 1.11; in experiment [3], -0.152; in [4], 1.7; in [5], 1.09; in [6] it was 0.027; in experiment [7], 0.481. The composite z-score in experiment [8] is 1.27; in experiment [9] it was 2.99; in experiment [10] it was 0.761; with Albumin (Bos taurus) it was 1.03; in [12], 0.0929; in [13], 0.0231. Moreover, the composite z-score is 0.749 in experiment [14]; 2.22 in [15]; 1.11 in [16]; 1.21 with Sam68 (KHDRBS1); -0.815 in experiment [17]; 1.08 in experiment [18]. The z-score in [2] is -1.82. Besides, in experiment [11], the composite Z-score is -0.115 (inactive).

In the case of `CCN(CC)c1ccc(N2CC=CC34O[C@@H]5/C=C\CCCOC(=O)C5[C@H]3C(=O)N(CCCCCO)[C@@H]4C2=O)cc1` (stereo not given in full), the composite z-score in experiment [1] is -0.592; in experiment [3] it was -1.57; in experiment [4], -1.06; in [5], -0.996; in experiment [6], -0.203; in experiment [7] it was -0.221. Besides, the composite z-score in experiment [8] was -0.254; in experiment [9], 0.424; in [10], -1.04; in the experiment with Albumin (Bos taurus), 0.567; in [12], -0.402; in experiment [13] it was -0.198. Besides, the composite z-score in [14] is 0.342; in [15] it was -0.343; in experiment [16], 0.0397; in the experiment on Sam68 (KHDRBS1), -1.83; in experiment [17], -1.2; in experiment [18] it was -0.518. In addition, the z-score in experiment [2] was -0.376. Moreover, the composite Z-score in [11] was 0.226 (inactive).

As to `COCCOC(=O)N1C(=O)[C@@]2(c3cc(C#CCNC(N)=O)ccc31)[C@H](C(=O)N1CCCCCCC1)[C@H]1C(=O)O[C@H](c3ccccc3)[C@H](c3ccccc3)N1[C@@H]2c1ccc(OCCO)cc1`, the composite z-score is 0.748 in experiment [1]; 0.277 in experiment [3]; 1.13 in experiment [4]; 0.801 in experiment [5]; 0.0075 in [6]; -0.138 in experiment [7]. Also, the composite z-score in experiment [8] was -0.118; in experiment [9] it was 0.263; in experiment [10], 1.09; in the experiment with Albumin (Bos taurus), 0.27; in [12], 0.331; in experiment [13] it was 0.0245. Also, the composite z-score is 0.244 in [14]; 0.46 in [15]; 1.32 in experiment [16]; 0.653 in the experiment with Sam68 (KHDRBS1); 0.298 in [17]; 0.979 in experiment [18]. In addition, the z-score in experiment [2] was -0.431. In addition, the composite Z-score in [11] is 0.32 (inactive).

The values are drawn from PubChem BioAssay.
